FLuc inh – blocks Photinus pyralis firefly luciferase activity | purified firefly luciferase, luminescence, 8 min | Potency, µM (highest dose often 57.1 µM), without a hit: top-dose activity change, negative = inhibition, most hits filed as inhibitors | actives 2.2% (n = 72,000) | P08659; further: on the % scale 0 is the no-effect control and ±100 the full control effect; nearly all actives have a fitted effect of over 40% in size
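Titration-based qHTS; buffer 50 mM imidazole pH 7.2, 50 mM KCl, 7 mM MgCl2, 10 uM ATP, 0.01% Tween 20, 0.05% BSA; luciferase/luciferin detector mix added after compound; 8 min, ambient; luminescence.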
IkB sig inh – IkB pathway inhibition in ABC-DLBCL cells | ABC-DLBCL IkBa-CBG/CBR dual luciferase ratio, 4 h; response scale: scaled: untreated 0%, proteasome inhibitor 100% | Potency, µM (top dose mostly 57.1 µM), for the others: at the highest dose IkBa stabilization activation | actives 0.04% (n = 110,000) | AID 445; active means well fitted curve in the direction sought with a large enough effect in the signal ratio, not every such curve was filed as active; inconclusive means small, poorly fitted or top-dose-only effect, or a change in a side signal; the % refers to the signal ratio;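 further: the direction sought is a rising ratio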
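Luminescence ratio of IκBα-fused green versus native red beetle luciferase in OCI-Ly3 cells, 4 h post-doxycycline with compound; red signal alone, scaled from basal (0%) to zero light (-100%), flagged nonspecific or cytotoxic effects.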
p53ts 39C kill – p53ts cell cytotoxicity, nonpermissive temperature. AID 902. H1299-p53A138V viability at 39C, ATP luminescence, 24 h. actives 1.5% (n = 130,000). Potency, µM (top dose mostly 46.1 µM), without a hit: at the highest dose activity change, negative = cell killing, hits mostly cytotoxic; further: on the % scale 0 is the no-effect control and ±100 the full control effect; nearly all actives have a fitted effect of over 55% in size
Caspase-7 inhib – allosteric or competitive inhibitors of human caspase-7; actives 0.02% (n = 75,000); Potency, µM (series often up to 57.5 µM), for inactives: top-dose activity change, negative = inhibition, usual class: inhibitors; AID 889; recombinant caspase-7, Ac-DEVD-AFC fluorescence rate; P55210; active means well fitted inhibition curve with a large enough effect in the main read-out, with a control signal flat, not every such curve was filed as active; inconclusive means small, poorly fitted or top-dose-only effect, or a change in a side signal; further: % of control where 0% means no effect
p53ts 32C tox – p53ts cell cytotoxicity, permissive temperature. AID 924. Potency, µM (top dose mostly 46.1 µM), for the others: top-dose activity change, negative = cytotoxicity, usual class: cytotoxic. actives 0.93% (n = 130,000). H1299-p53A138V at 32C, ATP luminescence viability, 24 h;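 further: 0% = DMSO and -100% = full killing by reference compound; nearly all actives have a fitted effect of over 55% in size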
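ATP-content luminescence (ATPlite) read-out after 24 h compound exposure at 32C in H1299-p53A138V cells (600/well). Tested up to 46 uM. Normalized to DMSO (0%) and 100 uM tamoxifen (100% killing); Hill-fit AC50.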
Caspase-1 inhib – caspase-1 (human) inhibition, allosteric or competitive | P29466 | Caspase-1 enzyme, Ac-WEHD-AFC fluorogenic rate | Potency, µM (series often up to 57.5 µM), for the others: top-dose activity change, negative = inhibition, hits mostly inhibitors | actives 0.03% (n = 75,000) | AID 900;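 further: plate controls were vehicle for no effect and no substrate for full effect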
* marks the source's active call; other numbers are inactive results; ? = inconclusive; nt = no result shown; ! = repeats disagree; [ ] = another dose, or the depositor's remark. Hits are enriched below; roughly 2.5% of the tested compounds scored in any of these assays. Unless noted, the call rests on the fitted dose curve; in most records, active means well fitted curve in the direction sought with a large enough effect; inconclusive means small, poorly fitted or top-dose-only effect, or another doubt; inactive means no such curve, though single readings can be large; an effect the other way counts as inactive or inconclusive. Potency means the concentration at half of the fitted maximal effect.

SMILES | FLuc inh | IkB sig inh | p53ts 39C kill | Caspase-7 inhib | p53ts 32C tox | Caspase-1 inhib
CCCCN(C)CCNC(=O)C1CCN(c2nc3ccc(CC)cc3s2)CC1 | nt | ? | 15.8µM* | nt | 10µM* | nt
Cc1ccc(C)c(CN2C(=O)c3ccccc3S(=O)(=O)c3ccc(C(=O)NCCCN4CCCC(C)C4)cc32)c1 (configuration not stated) | nt | ? | ? | nt | -0.6% | nt
Cc1ccc(-c2cn3c(n2)CCCC3)cc1 | -1.0% | -0.4% | -10.6% | -0.9% | -7.4% | -1.8%
CSc1ccc(NC(=O)Nc2cc(C)ccn2)cc1 | 2.51µM* | 3.6%[11.4 µM] | ? | 1.2%[11.5 µM] | -28.2%[9.22 µM] | -0.3%[11.5 µM]
CCN(CC)S(=O)(=O)c1cc(C(=O)Nc2ccccc2C(=O)O)ccc1OC | 20µM* | 3.8% | ? | 2.2% | 12.6µM* | 0.1%
N#CCCn1c(=O)c(CCc2ccccc2)nc2cnc(OCc3ccccc3)nc21 | 0.3%[11.4 µM] | 3.6%[11.4 µM] | 9.1% | -5.7% | -0.2% | -7.2%
CCOC(=O)c1ccc(-c2ccc(/C=C(\C#N)c3nc4ccc(C)cc4[nH]3)o2)cc1 | nt | ? | 3.16µM* | nt | ? | nt
COc1ccccc1-n1cc(C(=O)NCC(=O)N2CCN(c3ccccn3)CC2)c2ccccc2c1=O | 6.31µM* | -0.1% | ? | 1.7% | ? | 0.0%
Cc1ccc(C(CC(=O)c2ccco2)SCCO)cc1 (configuration not stated) | 25.1µM* | ? | -8.7% | -1.0% | -8.9% | 0.1%
O=C(NCc1ccccc1)c1nc(S(=O)(=O)Cc2ccccc2)ncc1Cl | nt | ? | 7.94µM* | nt | ? | nt
O=C(Nc1ccccc1-c1nc2ccccc2o1)c1ccc2c(c1)OCCO2 | -0.3% | -0.7% | 0.3% | 1.7% | -12.0% | -2.2%
CCOc1ccc(S(=O)(=O)Nc2ccc(O)c(Sc3ncn[nH]3)c2)cc1 | nt | nt | 9.9% | nt | -1.5% | nt
COc1ccc(N2CSC3=C(C#N)C(c4cc(OC)ccc4OC)CC(=O)N3C2)c(OC)c1 (configuration not stated) | -21.7% | ? | -1.9% | -20.6% | 0.4% | -12.5%
CC(C)C(NC(=O)OCc1ccccc1)C(=O)NCC(=O)OC(C)(C)C (configuration not stated) | -3.9% | 1.2% | -0.1% | 1.0% | -7.0% | 0.4%
COc1cccc(-c2cc(C(F)(F)F)n3nc(N)nc3n2)c1 | 1.9% | -1.6% | -9.0% | -0.2% | -5.1% | -0.7%
COC(=O)[C@H](C)NC(=O)[C@@H](C)CO | 2.1%[11.4 µM] | nt | 0.8%[9.22 µM] | 0.5%[11.5 µM] | 0.5%[9.22 µM] | -0.5%[11.5 µM]
COc1ccc(C(=O)Nc2noc3ccccc23)cc1 | nt | ? | 6.31µM* | nt | 3.16µM* | nt
Cc1ccc(NC(=O)c2ccco2)cc1C | 15.8µM* | 1.6% | ? | -0.1% | ? | -2.3%
COc1ccc(NC(=O)C(=O)NCCc2csc3nc(-c4ccccc4C)nn23)cc1 | nt | ? | 57.6% | nt | 17.1% | nt
CC(C)NC(=O)c1ccc(-n2c(-c3ccccc3)cc3c2CCCCC3)cc1 | nt | ? | -10.8% | nt | 14.4% | nt
COc1ccccc1-c1ccc(Nc2cccc(C(F)(F)F)c2)nn1 | nt | nt | 7.4% | nt | 13.4% | nt
Cc1ccc(/C=C/c2nc3ccccc3n2S(=O)(=O)c2ccc(Br)cc2)cc1 | nt | ? | 6.31µM* | nt | 5.01µM* | nt
Fc1cccc2sc(Nc3nnc(-c4ccco4)o3)nc12 | 25.1µM* | ? | ? | -2.3% | ? | 1.0%
CCn1c(=N)n(CCOc2ccc(Br)cc2)c2ccccc21 | nt | ? | 12.6µM* | nt | ? | nt
OC[C@H]1O[C@@H](n2cnc3cncnc32)[C@H](O)[C@@H]1O | nt | nt | 10µM* | 2.9% | ? | -0.8%
SMILES | FLuc inh | IkB sig inh | p53ts 39C kill | Caspase-7 inhib | p53ts 32C tox | Caspase-1 inhib
CCN1CCN(CCCNC(=O)c2cnn(-c3ccc(C)cc3)c2C2CCN(C(=O)OC(C)(C)C)CC2)CC1 | nt | ? | 15.0% | nt | 6.1% | nt
CC(C)Sc1ncc(Cl)c(C(=O)Nc2c(C(=O)Nc3ccccc3)oc3ccccc23)n1 | nt | 0.6% | -14.7% | nt | 16.6% | nt
CCC(OC(=O)c1nsc(Cl)c1Cl)C(=O)NCc1ccco1 (configuration not stated) | 2.7% | -1.0% | -3.0% | 2.7% | 0.4% | -0.5%
Cc1ccc(CCNC(=O)c2ccc3c(c2)nc2n3CCOC2)cc1 | nt | 0.1% | -17.2% | nt | -9.8% | nt
Cc1ccc(-c2nc(CS(=O)CC(=O)N3CCN(c4cccc(Cl)c4)CC3)c(C)o2)cc1 (configuration not stated) | nt | 0.3% | 12.6µM* | nt | -7.0% | nt
CC(=O)Nc1ccc(C(=O)Nc2ccc3c(c2)OCO3)cc1 | -15.2% | -0.5% | -10.2% | -2.2% | -4.5% | -0.6%
COc1ccc(C(=O)Nc2nc(-c3cccs3)cs2)cc1 | 15.8µM* | ? | -25.0% | -3.7% | -14.9% | -3.1%
CCCN1Cc2cccc(C(=O)Nc3cc(Cl)ccc3C)c2C1=O | nt | -0.9% | -24.2% | nt | -15.6% | nt
Cc1cc([C@](C)(N)C(=O)O)ccc1P(=O)(O)O | 25.1µM* | 0.7% | -4.6% | -0.6% | 1.0% | -3.5%
CC(C)c1ccc(CNC(=O)c2ccc(N3CCCC3)c(NC(=O)NCc3ccccc3)c2)cc1 | nt | -1.0% | -11.5% | nt | -2.8% | nt
Cc1cc(C(=O)CN2C(=O)C3CC=CCC3C2=O)c(C)n1-c1ccccc1 (configuration not stated) | 3.98µM* | 2.7% | 12.6µM* | -2.3% | 10µM* | 3.6%
CCCCN(C)CCCNC(=O)c1cc(=O)[nH]c2ccc(S(=O)(=O)N3CCCCC3)cc12 | nt | 0.6% | -24.3% | nt | 12.3% | nt
COc1ccc(CNC(=O)c2nc(SCc3ccc(C)cc3)ncc2Cl)cc1 | nt | 0.4% | -22.6% | nt | -6.0% | nt
CCc1cccc(C)c1NC(=O)c1ccoc1C | -0.2% | -0.1% | 6.0% | -1.2% | 5.6% | -0.5%
COc1ccc(-c2cc(=O)c3c(O)cc(O)cc3o2)cc1 | 10µM* | ? | ? | -8.7% | ? | -3.5%
C[C@]12CCC(=O)C=C1CC[C@@H]1[C@@H]2[C@@H](O)C[C@@]2(C)[C@H]1CC[C@]2(O)C(=O)COC(=O)CCC(=O)O | -1.1%[25.5 µM] | nt | nt | nt | nt | nt
COc1ccccc1CNc1nc(-c2ccc(N(C)C)cc2)nc2ccccc12 | -0.2%[2.29 µM] | 8.3%[11.4 µM] | 20µM* | -16.2% | ? | -8.9%
CCOc1ccc(NC(=O)c2nc(S(=O)(=O)Cc3ccccc3F)ncc2Cl)cc1 | nt | ? | 7.94µM* | nt | 14.1µM* | nt
OC[C@@H]1O[C@@H](n2cnc3c(NCc4ccco4)ncnc32)[C@H](O)[C@H]1O | -2.0%[11.4 µM] | 3.3%[11.4 µM] | nt | nt | nt | nt
Cc1cc(=O)n2[nH]c(NCc3ccc(F)cc3)nc2n1 | nt | 0.8% | -3.0% | nt | -4.1% | nt
CCc1ccccc1NC(=O)CSc1nnc(Cn2cnc3ccccc32)o1 | nt | nt | 14.5% | nt | -7.6% | nt
FC(F)(F)c1cccc(Nc2nc3nonc3nc2Nc2ccc(Cl)cc2)c1 | nt | ? | 15.8µM* | nt | ? | nt
